Screening data from PubChem BioAssay.
This is a sample that favours compounds with a hit; in the whole collection about 6.5% have one here.
VACV mCherry inh = vaccinia inhibition (mCherry reporter); Vaccinia virus mCherry reporter infection, fluorescence; Potency, µM (series often up to 36.5 µM), hits mostly inhibitors; 310,000 tested, 0.63% active; AID 720579; calls by dose curve; tested in A549 cells; further: nearly all actives have a fitted effect of over 35% in size
HCMV inh = blocks human cytomegalovirus replication | activity change, negative = inhibition, % at 57.5 µM | 410,000 tested, 4.5% active | HFF cells, HCMV-luciferase reporter, 72 h; stronger effect = lower value | AID 1259415; in the data active means activity change below about -60%; inconclusive means no clear call, values can overlap the other calls; inactive means above about -39%
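Screen run at 2 compound doses on HFFs infected with reporter HCMV, MOI 1 PFU/cell. Luciferase activity from cell lysates at 72 h post infection gave inhibition relative to buffer-only and Salinomycin wells.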
VACV Venus inh = inhibitors of vaccinia virus (Venus reporter); Vaccinia virus Venus reporter expression, fluorescence; Potency, µM (highest dose often 36.5 µM), usual class: inhibitors; 330,000 tested, 0.46% active; calls by dose curve; tested in A549 cells; further: nearly all actives have a fitted effect of over 30% in size
Lassa entry inh = inhibitors of Lassa virus binding or cell entry | Lassa virus pseudotype entry inhibition, cell reporter | Potency, µM (top dose mostly 37.9 µM), most hits filed as inhibitors | 300,000 tested, 1.2% active | AID 540256; calls by dose curve; tested in HEK293 cells; further: nearly all actives have a fitted effect of over 50% in size
MARV entry inh = inhibitors of Marburg virus binding or cell entry. Marburg virus pseudotyped entry inhibition, cell reporter. Potency, µM (doses to about 37.8 µM), actives largely listed as inhibitors. 300,000 tested, 1.8% active. AID 540276; calls by dose curve; tested in HEK293 cells
FMDV inh = foot and mouth disease virus antiviral activity. FMDV antiviral cell-based qHTS. Potency, µM (titrated, usually from 57.9 µM), actives largely listed as inhibitors. 410,000 tested, 1.2% active. AID 1159524; calls by dose curve; tested in HEK293T cells; further: read-out not given here; nearly all actives have a fitted effect of over 45% in size
Each line names hits and unclear results; the compound was inactive in the other large screens.

COc1ccc(CCNC(=O)c2ccc(CS(=O)(=O)c3ccc(Cl)cc3)o2)cc1OC	HCMV inh inconclusive, Lassa entry inh 26µM, MARV entry inh 15µM, FMDV inh 16µM (no result: VACV mCherry inh, VACV Venus inh)
COc1c(C)cc(C(=O)C2CCCN(C(=O)CCc3scnc3C)C2)cc1C (stereo not given)	HCMV inh -62 (no result: Lassa entry inh, MARV entry inh)
CCCS(=O)(=O)NCc1c(C)ncc2c1CCN(C(=O)c1c(F)ccc(F)c1F)C2	none (no result: HCMV inh, Lassa entry inh, MARV entry inh)
CC(=O)Nc1ccc(NC(=O)COC(=O)c2ccccc2OCc2cccc(Br)c2)cc1	none (no result: HCMV inh, Lassa entry inh, MARV entry inh, FMDV inh)
CCCN(CCC)CCNC(=O)C1CCN(Cc2nc(-c3ccc(Cl)cc3)oc2C)CC1	Lassa entry inh inconclusive, MARV entry inh 10.3µM (no result: VACV mCherry inh, VACV Venus inh)
COc1ccc(-n2cnc3sc(-c4ccccc4)cc3c2=O)cc1	HCMV inh -87, Lassa entry inh inconclusive, MARV entry inh inconclusive (no result: FMDV inh)
Cc1cc(C)n(C[C@@H]2CC(=O)N(c3ccc(F)c(Cl)c3)C2=O)n1	none (no result: VACV mCherry inh, HCMV inh, VACV Venus inh, Lassa entry inh, FMDV inh)
O=C1C2C(c3ccccc3)(C(=O)N1c1ccc(Cl)cc1)C2(c1ccccc1)c1ccccc1 (stereo not given)	MARV entry inh inconclusive
Cc1ccccc1-n1c(/C=C/c2c(C)[nH]c3ccccc23)nc2ccccc2c1=O	VACV mCherry inh inconclusive, HCMV inh inconclusive, Lassa entry inh inconclusive, FMDV inh inconclusive (no result: MARV entry inh)
O=c1cc(C(F)(F)F)[nH]c2c(C(F)(F)F)cccc12	VACV mCherry inh inconclusive, VACV Venus inh 13µM, Lassa entry inh inconclusive, MARV entry inh inconclusive, FMDV inh inconclusive (no result: HCMV inh)
O=C(CCCC(=O)N(c1ccc2c(c1)OCCO2)C(C(=O)NC1CCCCC1)c1ccc(F)cc1)Nc1ccccn1 (stereo not given)	HCMV inh -68, MARV entry inh inconclusive (no result: FMDV inh)
CCc1c(C)nc(N)nc1N1N=C1SCC(=O)OC	HCMV inh -61
Cn1c(-c2cccc(C(F)(F)F)c2)cc2cnc(Nc3ccc4c(c3)OCCO4)cc21	none (no result: VACV mCherry inh, VACV Venus inh, Lassa entry inh, MARV entry inh, FMDV inh)
O=C(O)c1cccc(-n2c(/C=C/c3ccc([N+](=O)[O-])cc3)nc3ccccc3c2=O)c1	HCMV inh -62.2 (no result: VACV mCherry inh, VACV Venus inh, Lassa entry inh, MARV entry inh)
CCC(=O)Nc1ccc(Cl)c(-c2nc3ccccc3[nH]2)c1	none
CC1(Cc2ccc(C(F)(F)F)o2)C(=O)Nc2cc(-c3ccc(F)cc3F)ccc21 (stereo not given)	HCMV inh -100, FMDV inh inconclusive (no result: Lassa entry inh, MARV entry inh)
COC(=O)c1c(SC)nc2ccccc2c1OCc1cc(C)ccc1C	Lassa entry inh inconclusive (no result: MARV entry inh)
CC[C@]1(O)C[C@@H]2CN(CCc3c([nH]c4ccccc34)[C@](C(=O)OC)(c3cc4c(cc3OC)N(C=O)[C@H]3[C@@](O)(C(=O)OC)[C@H](C(=O)OC)[C@@]5(CC)C=CCN6CC[C@]43[C@H]65)C2)C1	none (no result: VACV mCherry inh, HCMV inh, VACV Venus inh, Lassa entry inh, MARV entry inh)
COc1cc(C(=O)Nc2ccc3oc(-c4ccccc4)nc3c2)cc(OC)c1OC	HCMV inh -81, Lassa entry inh inconclusive, FMDV inh inconclusive (no result: MARV entry inh)
COc1ccc(-n2nc(C(=O)NCC(=O)NC3CCCCCC3)c3ccccc3c2=O)c(OC)c1	VACV mCherry inh inconclusive
CCc1cc(/C=C/c2ccnc3ccccc23)ccc1N(C)C	VACV mCherry inh inconclusive (no result: HCMV inh, Lassa entry inh, MARV entry inh, FMDV inh)
COc1cc(C(=O)OCC(=O)N2CCN(S(=O)(=O)c3ccc(C)cc3C)CC2)c([N+](=O)[O-])cc1OC	VACV Venus inh inconclusive
O=C(Nc1ccc2oc(-c3cccnc3)nc2c1)c1ccc(-c2ccccc2)o1	HCMV inh -73, Lassa entry inh inconclusive, FMDV inh 35µM (no result: MARV entry inh)
O=C(NCc1ccccc1)C(c1ccccc1F)n1c(=O)c(-c2ccco2)nc2ccccc21 (stereo not given)	none (no result: Lassa entry inh, MARV entry inh)
CCOc1ccc(C(=O)Nc2ccc(-c3nc4cc(C)ccc4o3)cc2)cc1	none (no result: MARV entry inh)
CCc1ccc(-c2nc(CN3CCCC(C(=O)NCCc4ccc(OC)c(OC)c4)C3)c(C)o2)cc1 (stereo not given)	HCMV inh -92.3, Lassa entry inh inconclusive, MARV entry inh inconclusive, FMDV inh 22.4µM (no result: VACV mCherry inh, VACV Venus inh)
O=c1[nH]c(=O)n([C@H]2C[C@@H](O)[C@@H](CO)O2)cc1C=CBr	none (no result: VACV mCherry inh, HCMV inh, VACV Venus inh, FMDV inh)
Cc1[nH]c2ccccc2c1C(=O)COC(=O)c1c(-c2c(F)cccc2Cl)noc1C	HCMV inh -71.0, VACV Venus inh inconclusive, MARV entry inh inconclusive, FMDV inh 31.6µM
O=c1cc(C(F)(F)F)[nH]c2ccc(OC(F)(F)F)cc12	VACV mCherry inh inconclusive, HCMV inh -95, VACV Venus inh inconclusive, Lassa entry inh inconclusive, MARV entry inh inconclusive, FMDV inh inconclusive
CCOC(=O)COc1ccc2nsnc2c1	VACV Venus inh inconclusive (no result: VACV mCherry inh)
OC[C@H]1O[C@@H](O[C@H]2[C@H](O)[C@@H](O)[C@H](O)O[C@@H]2CO)[C@H](O)[C@@H](O)[C@@H]1O	none (no result: HCMV inh, Lassa entry inh, MARV entry inh)
O=C(Nc1cccc(/C=C/c2nc3ccccc3c(=O)[nH]2)c1)c1ccccc1Cl	none (no result: VACV mCherry inh, VACV Venus inh, Lassa entry inh, MARV entry inh)
COc1ccc(CNC(=O)COC(=O)C2CCC(C(C)(C)C)CC2)cc1 (stereo not given)	HCMV inh -77, Lassa entry inh inconclusive, MARV entry inh inconclusive, FMDV inh inconclusive
CCCN(C(=O)c1cc2c(s1)-c1ccccc1SC2)c1ccccc1F	HCMV inh -68.3, Lassa entry inh inconclusive
C/C(=N\Nc1ccc(S(N)(=O)=O)cc1[N+](=O)[O-])c1ccc2c(c1)OCO2	HCMV inh inconclusive, VACV Venus inh inconclusive, MARV entry inh inconclusive, FMDV inh 35µM
COc1ccc(-c2cncnc2N)cc1OC	FMDV inh inconclusive (no result: Lassa entry inh, MARV entry inh)
COc1ccc(NC(=O)C(C)Sc2nnc(C3CC3)n2C2CC2)cc1 (stereo not given)	MARV entry inh inconclusive
COc1c(C)cc(C(=O)C2CCCN(Cc3ccccn3)C2)cc1C (stereo not given)	HCMV inh -65, MARV entry inh inconclusive
CCOC(=O)CC1(C)Oc2cc(Cl)ccc2N1S(=O)(=O)c1ccc(C)cc1 (stereo not given)	VACV mCherry inh inconclusive, HCMV inh -70 (no result: Lassa entry inh, MARV entry inh)
Cc1nn(C(=O)c2ccc(Cl)cc2)c(C)c1Sc1ccc(Cl)cc1	FMDV inh inconclusive (no result: MARV entry inh)
Nc1[nH]c(=S)nc2nnsc12	none (no result: HCMV inh, Lassa entry inh, MARV entry inh, FMDV inh)
COc1ccc(C(=O)Nc2cccc(/C=C/c3nc4ccccc4c(=O)[nH]3)c2)cc1	HCMV inh -84.2, FMDV inh inconclusive (no result: VACV mCherry inh, VACV Venus inh, Lassa entry inh, MARV entry inh)
COc1ccc(CNC(=O)C2CCCN(Cc3nc(-c4cccc(C)c4)oc3C)C2)cc1 (stereo not given)	Lassa entry inh inconclusive, MARV entry inh inconclusive, FMDV inh 25.1µM (no result: VACV mCherry inh, VACV Venus inh)
COc1cccc(C(=O)Nc2ccc(Cl)c(-c3nc4ccccc4[nH]3)c2)c1	HCMV inh -88.6, VACV Venus inh inconclusive, Lassa entry inh inconclusive, MARV entry inh inconclusive, FMDV inh inconclusive
Cc1ccccc1NC(=O)COC(=O)c1ccccc1OCC(=O)Nc1ccc(Br)cc1	none (no result: HCMV inh, Lassa entry inh, MARV entry inh, FMDV inh)
C[C@H]1CN([C@@H](C)CO)C(=O)CCCn2cc(nn2)CO[C@@H]1CN(C)C(=O)Nc1ccccc1C(F)(F)F	none (no result: Lassa entry inh, MARV entry inh)
CC(C)NC[C@@H](O)COc1ccc(COCCOC(C)C)cc1	MARV entry inh inconclusive (no result: VACV mCherry inh, HCMV inh, VACV Venus inh, Lassa entry inh)
CC1CCN(CC(O)COC2CC(C)CCC2C(C)C)CC1 (stereo not given)	HCMV inh inconclusive (no result: VACV mCherry inh, VACV Venus inh, Lassa entry inh, MARV entry inh)
Cc1c(P(=S)(c2ccccc2)c2ccccc2)[n+]2ccccc2n1C/C=C/c1ccccc1	HCMV inh -99, FMDV inh inconclusive (no result: VACV mCherry inh, VACV Venus inh, Lassa entry inh, MARV entry inh)
CN(C)c1ccc(/C=C/c2nc3ccccc3c(=O)[nH]2)cc1	FMDV inh 10µM (no result: Lassa entry inh, MARV entry inh)
Nc1ncncc1-c1ccc2ccccc2c1	HCMV inh -75 (no result: Lassa entry inh, MARV entry inh)
COc1ccccc1CNS(=O)(=O)CCNC1CC1	none (no result: Lassa entry inh, MARV entry inh)
